According to PubChem BioAssay (NCI):
Values joined by “and” are separate entries in the source; they are usually repeats but may differ in a detail not shown here. Equal entries are not always repeated. Compounds without any hit were thinned out: in the full panel of roughly 83,000, 20% have a hit.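 Method: cells in 96-well plates; compound added at one concentration; 48 h incubation; percent growth measured; values under 10 scored active.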 Active and inactive are the calls of the source.

What was measured:
Experiment in all cases: NCI-60 one-dose screen, 48 h (100 = growth as untreated, 0 = no growth, -100 = all killed)
Details in all cases: 10 µM unless noted
NCI-H23 lung = tested on: NCI-H23 lung
NCI-H226 lung = tested on: NCI-H226 lung
NCI-H322M lung = tested on: NCI-H322M lung
HOP-62 NSCLC = tested on: HOP-62 NSCLC
NCI-H460 lung = tested on: NCI-H460 lung
HOP-92 NSCLC = tested on: HOP-92 NSCLC
NCI-H522 lung = tested on: NCI-H522 lung
A549/ATCC NSCLC = tested on: A549/ATCC NSCLC
786-0 renal = tested on: 786-0 renal
COLO 205 colon = tested on: COLO 205 colon
DU-145 prostate = tested on: DU-145 prostate
K-562 leukemia = tested on: K-562 leukemia
MALME-3M melanoma = tested on: MALME-3M melanoma
MDA-MB-231 breast = tested on: MDA-MB-231 breast
RXF 393 renal = tested on: RXF 393 renal
SF-268 CNS = tested on: SF-268 CNS
SF-295 CNS = tested on: SF-295 CNS
SF-539 CNS = tested on: SF-539 CNS
UACC-257 melanoma = tested on: UACC-257 melanoma
M14 melanoma = tested on: M14 melanoma

| SMILES | growth (NCI-H23 lung) | growth (NCI-H226 lung) | growth (NCI-H322M lung) | growth (HOP-62 NSCLC) | growth (NCI-H460 lung) | growth (HOP-92 NSCLC) | growth (NCI-H522 lung) | growth (A549/ATCC NSCLC) | growth (786-0 renal) | growth (COLO 205 colon) | growth (DU-145 prostate) | growth (K-562 leukemia) | growth (MALME-3M melanoma) | growth (MDA-MB-231 breast) | growth (RXF 393 renal) | growth (SF-268 CNS) | growth (SF-295 CNS) | growth (SF-539 CNS) | growth (UACC-257 melanoma) | growth (M14 melanoma) |
| --- | --- | --- | --- | --- | --- | --- | --- | --- | --- | --- | --- | --- | --- | --- | --- | --- | --- | --- | --- | --- |
| CNc1ccc2nc3ccc(=[N+](C)C)cc-3sc2c1 | 1.76% (active) and -7.91% (active) | 63% (inactive) and 51.4% (inactive) | 30.7% (inactive) and 28.1% (inactive) | 7.64% (active) and 7.54% (active) | 9.72% (active) and 11.9% (inactive) | 36.4% (inactive) and -4.83% (active) | -19.9% (active) and 8.62% (active) | 3.27% (active) and 5.26% (active) | 37.7% (inactive) and 20.6% (inactive) | -22.3% (active) and -30.4% (active) | 42.4% (inactive) and 7.81% (active) | 8.78% (active) and 22.8% (inactive) | -28.2% (active) and -24.3% (active) | 4.03% (active) and -13.7% (active) | 58.3% (inactive) and 32.9% (inactive) | 5.13% (active) and 2.8% (active) | -7.68% (active) and 7.95% (active) | -6.95% (active) and -15.6% (active) | -22.2% (active) and -27.4% (active) | 3.79% (active) and -23.3% (active) |
| COc1cc2c(Nc3ccc(Cl)c(Cl)c3F)ncnc2cc1OCC1C[C@@H]2CN(C)C[C@@H]2C1 (some centres undefined) | -82.2% (active) and 40% (inactive) | -65.1% (active) and 46% (inactive) | -96.4% (active) and 21.5% (inactive) | -87.2% (active) and 16.6% (inactive) | -79.4% (active) and 21.6% (inactive) | -84.5% (active) and 16.3% (inactive) | -80.7% (active) and -36.8% (active) | -92.8% (active) and 15.8% (inactive) | -91.9% (active) and -22.5% (active) | -84.6% (active) and -25.1% (active) | -83.6% (active) and 25.4% (inactive) | -39.5% (active) and -0.692% (active) | -93.5% (active) and -34.7% (active) | -87.5% (active) and -9.5% (active) | -95.2% (active) and -65.2% (active) | -70.2% (active) and 24% (inactive) | -93.6% (active) and -55.7% (active) | -93.9% (active) and 17.5% (inactive) | -87.8% (active) and -64% (active) | -71.1% (active) and -62.8% (active) |
| O=C(O)CN(CCN(CC(=O)O)CC(=O)O)CCN(CC(=O)O)CC(=O)O | -19% (active) and 104% (inactive) and 110% (inactive) | 15.7% (inactive) and 98.6% (inactive) and 90.3% (inactive) | -3.44% (active) and 107% (inactive) and 116% (inactive) | -75.5% (active) and 97.4% (inactive) and 99.5% (inactive) | -51.4% (active) and 119% (inactive) | 103% (inactive) and 102% (inactive) | -27.9% (active) and 107% (inactive) and 88.5% (inactive) | -85.5% (active) and 106% (inactive) and 98.9% (inactive) | -20.3% (active) and 102% (inactive) and 105% (inactive) | 23% (inactive) and 91.5% (inactive) and 104% (inactive) | -12.6% (active) and 114% (inactive) and 106% (inactive) | 4.41% (active) and 114% (inactive) and 103% (inactive) | -4.09% (active) and 112% (inactive) and 102% (inactive) | 35.8% (inactive) and 100% (inactive) and 90.7% (inactive) | -19.3% (active) and 108% (inactive) and 109% (inactive) | 1.46% (active) and 114% (inactive) and 105% (inactive) | -23.9% (active) and 112% (inactive) and 105% (inactive) | -42.7% (active) and 104% (inactive) | 0.783% (active) and 105% (inactive) and 102% (inactive) | 18.2% (inactive) and 88.8% (inactive) and 102% (inactive) |
| CCN(CC)CCOc1ccc2c(c1)C(=O)c1cc(OCCN(CC)CC)ccc1-2 | 79.5% (inactive) and 71.2% (inactive) | 99.7% (inactive) and 73% (inactive) | 85.8% (inactive) and 60.6% (inactive) | 58.3% (inactive) and 38.2% (inactive) | 46.2% (inactive) and 12.9% (inactive) | 20% (inactive) | – | – | 63.3% (inactive) and -30.9% (active) | 11.3% (inactive) and -4.52% (active) | 74.6% (inactive) and 64.7% (inactive) | 41.7% (inactive) and -9.47% (active) | 98.2% (inactive) and 80.2% (inactive) | 65.5% (inactive) and 78.5% (inactive) | 71.4% (inactive) | 75.1% (inactive) and 54.8% (inactive) | 82.6% (inactive) and 71.5% (inactive) | 50% (inactive) and 38.4% (inactive) | 89.9% (inactive) and 88.6% (inactive) | 91.7% (inactive) and 83.4% (inactive) |
| CCC(C)C1(C2CCCC2)NC(=O)NC1=O (centres undefined) | 103% (inactive) and 101% (inactive) | 113% (inactive) and 108% (inactive) | 99.1% (inactive) and 115% (inactive) | 98.6% (inactive) and 102% (inactive) | 117% (inactive) and 107% (inactive) | 92.1% (inactive) | – | 100% (inactive) and 106% (inactive) | 104% (inactive) and 108% (inactive) | 102% (inactive) and 116% (inactive) | 121% (inactive) | 99.3% (inactive) | 114% (inactive) | 101% (inactive) and 94.3% (inactive) | 106% (inactive) and 127% (inactive) | 103% (inactive) and 107% (inactive) | 117% (inactive) and 93.9% (inactive) | 104% (inactive) and 96.6% (inactive) | 94.9% (inactive) and 101% (inactive) | 98.4% (inactive) and 106% (inactive) |
| O=C(Nc1ccc(Br)cc1)c1cc(Br)ccc1O | 0.675% (active) and -16.7% (active) | 18.2% (inactive) and -33.2% (active) | -15.9% (active) and 1.23% (active) | 20.2% (inactive) and -5.46% (active) | 2.62% (active) and 3.86% (active) | -23% (active) and -12% (active) | -13.8% (active) and 2.52% (active) | – | 0.723% (active) and 2.62% (active) | 92.9% (inactive) and -42.3% (active) | 19.9% (inactive) and 8.81% (active) | 9.25% (active) and -22.8% (active) | -31.4% (active) and -27.8% (active) | -36.1% (active) and -21.9% (active) | 2.31% (active) and 38.3% (inactive) | 9.39% (active) and 9.12% (active) | -22.6% (active) and -16.5% (active) | 18.3% (inactive) and -1.29% (active) | 14% (inactive) and 8.51% (active) | 8.56% (active) and 8.13% (active) |
| COc1cc(/C=N/Nc2nc3c([nH]2)c(=O)n(C)c(=O)n3C)ccc1O | 93.6% (inactive) and 111% (inactive) | 103% (inactive) and 113% (inactive) | 101% (inactive) and 105% (inactive) | 105% (inactive) and 102% (inactive) | 109% (inactive) and 111% (inactive) | 102% (inactive) | – | 105% (inactive) and 97.8% (inactive) | 95.7% (inactive) and 112% (inactive) | 119% (inactive) and 126% (inactive) | 114% (inactive) | 91.4% (inactive) and 106% (inactive) | 88.5% (inactive) and 97.9% (inactive) | 96.4% (inactive) and 107% (inactive) | 122% (inactive) and 123% (inactive) | 104% (inactive) and 109% (inactive) | 115% (inactive) and 118% (inactive) | 89.9% (inactive) and 104% (inactive) | 102% (inactive) and 110% (inactive) | 102% (inactive) and 108% (inactive) |
| Cc1cccc(/C=C\C(=O)c2ccccc2)c1 | 93.5% (inactive) and 101% (inactive) | 111% (inactive) and 95.5% (inactive) | 97% (inactive) and 93.7% (inactive) | 98.5% (inactive) and 111% (inactive) | 109% (inactive) and 100% (inactive) | 81.3% (inactive) | – | 87.7% (inactive) and 92.8% (inactive) | 79.7% (inactive) | 112% (inactive) and 114% (inactive) | 99.9% (inactive) and 104% (inactive) | 67% (inactive) and 3.91% (active) | 91.5% (inactive) | 94% (inactive) and 110% (inactive) | 118% (inactive) and 96.8% (inactive) | 105% (inactive) and 99.5% (inactive) | 116% (inactive) and 95.7% (inactive) | 112% (inactive) and 108% (inactive) | 102% (inactive) and 109% (inactive) | 98.5% (inactive) |
